From PubChem BioAssay
PAX8 reporter: lowers PAX8-driven luciferase in RMG-I cells; RMG-I TPO-luciferase reporter, SteadyGlo, 24 h; inhibition, % at 12.6 µM; hit rate 1.2% among 360,000; AID 652154;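 active = mean replicate inhibition at least 60% with every replicate also reaching 60%; inconclusive = only one of the two criteria is met; inactive = mean below 60% and not all replicates reaching 60%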;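 also: luciferase light reporting Pax8 driven TPO promoter activity; plate controls were median of neutral control wells for no effect and mitoxantrone controls for full effect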
Peg3 prom inh: inhibitors of Peg3 promoter | HeLa PEG-Prom luciferase reporter, luminescence, overnight | inhibition, % at 20 µM | hit rate 1.7% among 360,000 | AID 588405;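 active = inhibition of at least 50% at 20 µM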
TRPM1 prom inh: MITF TRPM1 promoter inhibition in SK-MEL-5 cells. SK-MEL-5 TRPM1 promoter luciferase, 24 h. inhibition, % at 12.5 µM. hit rate 0.83% among 330,000;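 active = mean inhibition across replicates of 60% or more, whatever share of single replicates reaches that level; inconclusive = some that reach 60%, reason not given; inactive = mean inhibition across replicates below 60%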
Shn3 inh set2: inhibitors of Schnurri-3 3'UTR reporter in osteoblasts. Clone20 osteoblast Shn3 3'UTR firefly luciferase, 24 h. inhibition, % at 12.5 µM. hit rate 0.52% among 360,000. AID 588674;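 active = mean inhibition of at least 75% with every replicate also reaching 75%; inconclusive = mean inhibition at least 75% but some replicate below; inactive = mean inhibition below 75%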;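 also: 0% = median of neutral control wells and 100% = pilot-screen positive control compound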
HIF-2a block: inhibitors of HIF-2a; inhibition, % at 18.8 µM; AID 624352; hit rate 0.72% among 360,000; 786-0 RCC cells HIF-2a reporter, luciferase luminescence, overnight;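 active = inhibition of the luminescence signal of 40% or more relative to plate controls, in a single-dose primary screen at 18.75 µM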
LMP1 NFkB inh: reduces LMP1-driven NF-kappaB luciferase signal; LMP1-induced NF-kappaB luciferase reporter cells, luminescence; inhibition, % at 12.5 µM; hit rate 0.69% among 350,000; AID 504558; in the data active = inhibition above about 41%; inconclusive = no clear call, values can overlap the other calls;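 also: 0% = neutral control wells and 100% = reference inhibitor control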
Mdm2 MdmX conf: Mdm2/MdmX (human) interaction inhibition, confirmed; shares compounds with HIF-2a block; SaOS-2 split-luciferase Mdm2/MdmX complementation, luminescence; inhibition, % at 8 µM; hit rate 99% among 740; AID 504601;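 active = mean inhibition of the luminescence signal across two replicates at or above 26 percent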
Target sequence (O15151 whole entry, looked up): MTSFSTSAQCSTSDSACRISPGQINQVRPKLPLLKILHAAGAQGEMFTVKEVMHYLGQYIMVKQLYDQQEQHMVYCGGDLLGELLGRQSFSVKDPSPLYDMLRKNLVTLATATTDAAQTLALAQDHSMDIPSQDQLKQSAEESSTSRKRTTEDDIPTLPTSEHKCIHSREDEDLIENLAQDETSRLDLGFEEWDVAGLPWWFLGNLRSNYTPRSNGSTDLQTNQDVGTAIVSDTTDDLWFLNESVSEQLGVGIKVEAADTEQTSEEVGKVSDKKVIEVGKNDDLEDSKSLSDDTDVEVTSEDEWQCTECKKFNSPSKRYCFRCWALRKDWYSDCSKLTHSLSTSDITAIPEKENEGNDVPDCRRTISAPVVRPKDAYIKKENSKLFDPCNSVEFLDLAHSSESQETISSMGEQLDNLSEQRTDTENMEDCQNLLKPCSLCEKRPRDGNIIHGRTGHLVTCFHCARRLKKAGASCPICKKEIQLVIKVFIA
Target sequence (Q00987 whole entry, looked up): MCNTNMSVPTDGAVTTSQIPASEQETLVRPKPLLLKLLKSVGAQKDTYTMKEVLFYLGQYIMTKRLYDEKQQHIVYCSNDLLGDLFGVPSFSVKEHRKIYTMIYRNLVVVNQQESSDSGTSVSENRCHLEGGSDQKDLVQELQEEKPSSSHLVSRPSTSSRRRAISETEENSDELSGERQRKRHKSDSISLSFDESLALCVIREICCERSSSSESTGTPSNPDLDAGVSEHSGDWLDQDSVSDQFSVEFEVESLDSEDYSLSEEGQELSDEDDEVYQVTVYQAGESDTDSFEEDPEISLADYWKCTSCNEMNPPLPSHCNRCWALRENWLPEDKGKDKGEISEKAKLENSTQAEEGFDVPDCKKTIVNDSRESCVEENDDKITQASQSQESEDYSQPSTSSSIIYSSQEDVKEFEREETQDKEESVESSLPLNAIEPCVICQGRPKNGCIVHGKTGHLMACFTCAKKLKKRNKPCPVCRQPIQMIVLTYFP
HIF-2a conf: HIF-2a inhibition, single concentration confirmation | shares compounds with HIF-2a block | inhibition, % at 18.8 µM | AID 651580 | 786-0 RCC cells, HIF-2a luciferase reporter luminescence, overnight | hit rate 56% among 1,800;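 active = mean inhibition across four replicates of at least 40 percent at the single tested concentration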
HIF-1a cs: HIF-1a inhibition counter-screen for HIF-2a hits. AID 651589. MiaPaCa-2 HIF-1a luciferase reporter, desferoxamine, overnight. shares compounds with HIF-2a block. inhibition, % at 18.8 µM. hit rate 72% among 1,800;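 active = mean inhibition of the reporter signal across four replicates at the single tested dose of 50% or more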
The depositor's hits bear a star; ? = inconclusive; nt = not tested or not shown; ! = repeats disagree. An excerpt weighted towards active compounds, which were near 2.8% of everything screened.

SMILES | PAX8 reporter | Peg3 prom inh | TRPM1 prom inh | Shn3 inh set2 | HIF-2a block | LMP1 NFkB inh | HIF-2a conf | HIF-1a cs | others
COc1ccc(CNC(=O)c2nc(S(=O)(=O)Cc3ccccc3)ncc2Cl)cc1 | 36 | 104* | 67* | 92* | 91* | -6 | 63* | 35
COc1ccc(CN(C)C[C@@H]2OCCCC[C@H](C)Oc3ccc(NS(=O)(=O)c4c(C)noc4C)cc3C(=O)N([C@H](C)CO)C[C@H]2C)cc1 | -11 | nt | nt | nt | nt | nt | nt | nt
COCC(=O)N(C[C@@H]1N[C@H](CO)[C@H]1c1ccc(-c2cccnc2)cc1)C(C)C | -15 | nt | nt | nt | nt | nt | nt | nt
COc1ccc(-c2csc3ncn(-c4cccc(C)c4)c(=O)c23)cc1OC | -1 | 32 | -5 | 2 | 41* | -7 | 2 | 2
COCCCNC(=O)C[C@H]1C[C@H](C(=O)N2CCOCC2)[C@@]2(CCC3CCCC3)c3[nH]c4ccc(Cl)cc4c3CCN2C1=O | -1 | 14 | 15 | 9 | -12 | 22 | nt | nt
COCCNC(=O)C[C@H]1CC[C@H]2[C@H](COc3ccc(NC(=O)C4CCCC4)cc3C(=O)N2C)O1 | 5 | nt | nt | nt | nt | nt | nt | nt
CNC[C@@H]1OCCCC[C@@H](C)Oc2ccc(NC(=O)Nc3ccc4c(c3)OCO4)cc2C(=O)N([C@H](C)CO)C[C@H]1C | -19 | nt | nt | nt | nt | nt | nt | nt
CN1C(=O)c2cc(NC(=O)C3CCCC3)ccc2OC[C@@H]2O[C@@H](CC(=O)NCC3CC3)CC[C@H]21 | 6 | nt | nt | nt | nt | nt | nt | nt
CCCCCn1ccc(=N)cc1 | nt | 12 | 20 | 32 | 16 | 13 | nt | nt
COc1cccc(C#Cc2ccc([C@@H]3[C@@H](C#N)N(C(=O)c4ccccn4)[C@@H]3CO)cc2)c1 | 43 | nt | nt | nt | nt | nt | nt | nt
Oc1c(C(Nc2cccc(C(F)(F)F)c2)c2cccnc2)ccc2cccnc12 (stereo not given) | 13 | 13 | -25 | 48 | 14 | 7 | nt | nt
COc1cc(C2CC(=O)Oc3cc4c(cc32)OCO4)cc(OC)c1OC (stereo not given) | -21 | -3 | -10 | -16 | 9 | -11 | nt | nt
COc1ccccc1N1C(=O)C=C(Sc2nc(C)cc(C)n2)C1=O | -9 | 87* | nt | -6 | 58* | nt | 63* | -13
O=C(C1CCOCC1)N1C[C@H]2[C@@H](c3ccccc31)[C@@H](CO)N2Cc1ccccc1Cl | -9 | nt | nt | nt | nt | nt | nt | nt
Cc1ccn2c(NC3CCCC3)c(-c3ccncc3)nc2c1 | 4 | 19 | 11 | 24 | 9 | -2 | nt | nt
O=Cc1s/c(=N\S(=O)(=O)c2ccccc2)n(CCCCl)c1Cl | 76* | 109* | 97* | 93* | 96* | 3 | 93* | 102*
CCN(CC)c1c([N+](=O)[O-])ncn1C | nt | 4 | 3 | -5 | 0 | 5 | nt | nt
CC(=O)c1sc(NC(=O)C2CC(=O)N(Cc3ccccc3)C2)nc1-c1ccccc1 (stereo not given) | 18 | 4 | -6 | 7 | 41* | 9 | 9 | 29
CCCC#Cc1cnc2c(c1)C(=O)N([C@H](C)CO)C[C@H](C)[C@H](CN(C)C(=O)c1ccc3c(c1)OCO3)O2 | 8 | nt | nt | nt | nt | nt | nt | nt
Cc1ccc(Nc2c(-c3ccccn3)nc3cc(C)ccn23)cc1 | 58 | 39 | 64* | 95* | -14 | ? | nt | nt | Mdm2 MdmX conf=88*
COc1ccc2c(n1)Sc1nc3ccccc3nc1N2 | -61 | -75 | 5 | -39 | 92* | -71 | -246 | -22
C[C@H]1CN([C@@H](C)CO)S(=O)(=O)c2ccc(C#Cc3ccccc3F)cc2O[C@@H]1CN(C)C(=O)Cc1ccccc1 | 59 | nt | nt | nt | nt | nt | nt | nt
O=C(O)CCn1cc(/C=C/C(=O)c2ccc(Cl)cc2)c(-c2ccc(Br)cc2)n1 | -4 | 45 | 1 | 6 | 54* | 2 | 21 | 43
CCO[C@H]1OC(C(=O)N2CCCCCCC2)=C[C@@H](C2CC2)[C@@H]1CCCO | -15 | nt | nt | nt | nt | nt | nt | nt
COc1ccc(CCNC(=O)c2ccc3c(c2)OCO3)cc1 | -51 | -106 | -40 | -29 | -119 | -12 | nt | nt
SMILES | PAX8 reporter | Peg3 prom inh | TRPM1 prom inh | Shn3 inh set2 | HIF-2a block | LMP1 NFkB inh | HIF-2a conf | HIF-1a cs | others
CC1=C/C(=N\OS(=O)(=O)c2ccccc2)C(C)=CC1=O | nt | 106* | 34 | 93* | 65* | 9 | nt | nt | Mdm2 MdmX conf=103*
COc1ccc(-n2nc3ccc(N)cc3n2)cc1 | -24 | -171 | nt | 26 | 46* | 16 | 70* | 0
C[C@@H]1CCCCO[C@H](CN(C)C(=O)c2ccncc2)[C@H](C)CN([C@H](C)CO)C(=O)c2cc(NS(=O)(=O)c3ccccc3)ccc2O1 | -21 | nt | nt | nt | nt | nt | nt | nt
O=C(/C=C/c1ccc(Br)cc1)c1ccc(NC2=NCCCS2)cc1 | 5 | 108* | 55 | 71 | 67* | 23 | -27 | 107*
CCCNC(=O)N1[C@H](CO)[C@H]2c3ccccc3N(C(=O)Nc3ccccc3)C[C@H]21 | 1 | nt | nt | nt | nt | nt | nt | nt
Cc1ccc(Nc2c(-c3ccccn3)nc3ccc(C)cn23)cc1 | 42 | 12 | 70* | 95* | -42 | 28 | nt | nt | Mdm2 MdmX conf=86*
CCS(=O)(=O)c1ncc(Cl)c(C(=O)Nc2ccc(C)cc2)n1 | 100* | 101* | 70* | 82 | 92* | -48 | 97* | 72* | Mdm2 MdmX conf=101*
CC(=O)Nc1ccc(S(=O)(=O)N2CC3(C)CC2CC(C)(C)C3)cc1 (stereo not given) | 9 | 23 | 3 | 6 | 15 | -8 | nt | nt
CC1CCCCC1NC(=O)/C(C#N)=C/c1ccccc1F (stereo not given) | 14 | 96* | ? | 12 | 88* | 7 | 81* | 106*
C#CC(=O)N(c1cccc(OC)c1)C(C(=O)NC1CCCC1)c1cccs1 (stereo not given) | nt | 106* | 107* | 100* | 93* | 96* | 99* | 104* | Mdm2 MdmX conf=103*
O=C1C(Cl)=C(N2CCN(Cc3ccccc3)CC2)C(=O)N1Cc1ccccc1 | 7 | 44 | 4 | 35 | 40* | 3 | 2 | 26
C[C@@H]1CCCCO[C@@H](CN(C)S(=O)(=O)c2ccc(Cl)cc2)[C@@H](C)CN([C@@H](C)CO)C(=O)c2cc(NS(=O)(=O)c3cn(C)cn3)ccc2O1 | -15 | nt | nt | nt | nt | nt | nt | nt
CC(=O)Nc1ccc(OCC(=O)c2ccc(C)cc2C)cc1 | nt | -21 | -4 | 3 | 64* | 0 | 85* | 36
